Laboratory results: PubChem BioAssay (NCATS)
Inconclusive results are not listed. Where a call stands in place of a potency, no number is given. Active and inactive are the calls of the source. Calls come from the whole dose curve; as a rule, active = well fitted inhibition curve with a large enough effect; inconclusive = small, poorly fitted or top-dose-only effect; inactive = flat fitted curve, though single readings scatter.

Experiment: qHTS to identify inhibitors of the type 1 interferon - major histocompatibility complex class I in skeletal muscle: primary screen against the NCATS Pharmaceutical Collection (AID 1347407);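 note: luminescence of HiBiT knocked into endogenous HLA-B as interferon-induced MHC class I level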
Conditions: human skeletal muscle cells, IFN-b-induced MHC-I HiBiT luminescence, 24 h; series mostly up to 45.9 µM
Method in brief: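 Compounds […] were added to CRISPR-engineered HLA-B-HiBiT C25cl48 human myoblasts with 4.0 ng/ml IFN-beta. After 24 hrs at 37 C, cells were lysed and HiBiT luminescence measured.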
Potency is the fitted concentration of half-maximal effect.

| SMILES | Potency |
| --- | --- |
| N[C@@H](CCC(=O)N[C@@H](CS)C(=O)NCC(=O)O)C(=O)O | inactive |
| NCCCC[C@H](N[C@@H](CCc1ccccc1)C(=O)O)C(=O)N1CCC[C@H]1C(=O)O | inactive |
| COc1ccc(C2C(=O)c3ccccc3C2=O)cc1 | inactive |
| c1ccc(-c2ccc(C(c3ccccc3)n3ccnc3)cc2)cc1 (centres undefined) | inactive |
| CC(C)n1nc(-c2cc3cc(O)ccc3[nH]2)c2c(N)ncnc21 | 4.7 µM (active) |
| COc1cc2c(cc1OC)C(C(C(=O)N(CCc1ccc(OC)c(OC)c1OC)CCc1ccc(OC)c(OC)c1OC)c1ccccc1)=NCC2 (centres undefined) | inactive |
| CC(C)(C(=O)c1cccnc1)c1cccnc1 | inactive |
| Cc1c(N(C)CS(=O)(=O)O)c(=O)n(-c2ccccc2)n1C | inactive |
| NC(CS)C(=O)O (centres undefined) | inactive |
| NC(=O)c1cc[n+](CC2=C(C(=O)[O-])N3C(=O)[C@@H](NC(=O)Cc4cccs4)[C@H]3SC2)cc1 | inactive |
| C[C@@H]1C[C@H]2[C@@H]3C[C@H](F)C4=CC(=O)C(Cl)=C[C@]4(C)[C@@]3(F)[C@@H](O)C[C@]2(C)[C@@]1(O)C(=O)CO | inactive |
| COC(=O)CCc1ccc(OCC(O)CNC(C)C)cc1 (centres undefined) | inactive |
| NCCC(O)(P(=O)(O)O)P(=O)(O)O | inactive |
| O=c1ccc2ccccc2o1 | inactive |
| O=C1[C@H]2CCCC[C@H]2C(=O)N1CCCCN1CCN(c2nsc3ccccc23)CC1 | inactive |
| CCOC(=O)/C=C(C)/C=C/C=C(C)/C=C/c1c(C)cc(OC)c(C)c1C | inactive |
| CC(=O)OCC(=O)NCCCOc1cccc(CN2CCCCC2)c1 | inactive |
| CC(C)(Oc1ccc(Cl)cc1)C(=O)O | inactive |
| CCC(C(=O)OCCN(CC)CC)c1ccccc1 (centres undefined) | inactive |
